An excerpt weighted towards active compounds, which were near 21% of everything screened.
TDP1 cell noCPT: qHTS for Inhibitors of human tyrosyl-DNA phosphodiesterase 1 (TDP1): qHTS in cells in absence of CPT | Potency, µM (series often up to 46.2 µM), for the others: at the top dose activity change, negative = growth inhibition, most hits filed as inhibitors | hit rate 15% among 420,000 | DT40 Tdp1-/- hTDP1 cells, no CPT, ATP luminescence, 48 h; note: potency is the fitted concentration of half-maximal effect; nearly all actives have a fitted effect of over 55% in size
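Compound effects on proliferation are scored in DT40 Tdp1-/-;hTDP1 cells in the absence of CPT. ATP levels (CellTiter-Glo luminescence) are recorded after a ≥48 hr, 37 °C incubation.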
RORgamma inh: inhibitors of mouse ROR gamma transcriptional activity; P51450; Drosophila S2 Gal4-RORgamma UAS-luciferase reporter, 20 h; Potency, µM (highest dose often 53.6 µM), without a hit: at the top dose activity change, negative = inhibition, most hits filed as inhibitors; hit rate 5.4% among 310,000; AID 2551; note: potency is the fitted concentration of half-maximal effect; nearly all actives have a fitted effect of over 60% in size
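Luciferase reporter read in Schneider cells carrying Gal4-RORγ (mouse) and UAS-Photinus luciferase; cells given compound 1 h before 700 uM copper sulfate induction, then incubated 20 h at ambient temperature.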
VP16 counter: inhibits Gal4-VP16 luciferase reporter, ROR gamma counter-screen; Drosophila S2 Gal4-VP16 UAS-luciferase, luminescence, 20 h; Potency, µM (doses to about 53.6 µM), for inactives: at the top dose activity, negative = inhibition, most hits filed as inhibitors; AID 2546; hit rate 3.5% among 310,000;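 note: Gal4-VP16 expression switched on by copper sulfate through the metallothionein promoter; potency is the fitted concentration of half-maximal effect; nearly all actives have a fitted effect of over 50% in size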
IL1B secr inh: blocks inflammasome-driven IL-1 beta release. THP-1 LPS/ATP IL-1B secretion, AlphaLISA, 16 h; hits give low values. activity change, % at 57.5 µM. hit rate 4.7% among 360,000; in the data active = activity change below about -50%; inconclusive = mostly about -30% to -49%
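THP-1 cells pretreated 1 hr with compounds (up to 57.5 uM final), then stimulated with LPS (250 ng/mL final) plus ATP (1.25 mM final); secreted IL-1B measured by AlphaLISA after 16 hr, decreased signal indicating inhibition.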
ELG1 repair inh: blocks ELG1-dependent DNA repair in HEK293T cells. HEK293T ELG1-luciferase reporter, luminescence, 16 h; DNA damage induced by 5-fluorouridine. Potency, µM (top dose mostly 46.1 µM), without a hit: at the top dose activity change, negative = inhibition, hits mostly inhibitors. AID 504467. hit rate 2.3% among 330,000; note: potency is the fitted concentration of half-maximal effect; nearly all actives have a fitted effect of over 55% in size
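Luminescence from the luciferase reporter, measured 30 min after ONE-Glo reagent at room temperature, was the read-out. Beforehand, 2,000 cells per well were exposed for 16 hr at 37 °C to 5-fluorouridine together with compound or vehicle.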
DT40 TDP1 CPT: DT40-hTDP1 cell growth loss with CPT | chicken DT40 Tdp1-/-;hTDP1 cells + 20 nM CPT, ATP luminescence, 48 h | AID 686979 | Potency, µM (top dose mostly 46.2 µM), inactives show at the top dose activity change, negative = growth inhibition, hits mostly inhibitors | hit rate 12% among 420,000; note: potency is the fitted concentration of half-maximal effect; nearly all actives have a fitted effect of over 55% in size
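Chicken DT40 Tdp1-/- cells stably complemented with human TDP1 were seeded at 400 cells/well in medium containing 20 nM camptothecin, exposed to pin-transferred compounds, and grown at 37 °C for at least 48 hr. Viability was read as ATP luminescence.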
Starred values were filed as active, the others as inactive; ? = inconclusive; . = no result given; [ ] = dose if it differs, or a comment. Unless noted, calls come from the whole dose curve; as a rule, active = well fitted curve in the direction sought with a large enough effect; inconclusive = small, poorly fitted or top-dose-only effect, or another doubt; inactive = no such curve, though single readings can be large; an effect the other way counts as inactive or inconclusive. % is set by controls: 0 for no effect and ±100 for the full control effect.

SMILES	TDP1 cell noCPT	RORgamma inh	VP16 counter	IL1B secr inh	ELG1 repair inh	DT40 TDP1 CPT
Cc1ccccc1-c1noc(-c2ccc(N3CCN(C)CC3)c([N+](=O)[O-])c2)n1	13µM*	.	.	.	.	16.4µM*
COc1ccc(OC(=O)CSc2nnc(-c3ccc(F)cc3)o2)cc1	-26.8%	.	.	.	.	-2.3%
Cc1nc(N)nc(N)c1Oc1ccc(Cl)cc1	?	.	.	18.8	.	9.2µM*
Cc1ccc(-c2c(C(=O)N/N=C/c3ccc(C)o3)nnn2-c2nonc2N)cc1	-26.9%	7.94µM*	11.2µM*	-0.3	1.0%	-6.6%
O=c1c2ccccc2nc(SCc2cn3ccsc3n2)n1-c1ccccc1	-23.1%	-20.4%	3.5%	-5.8	?	-19.9%
CC(CCc1ccccc1)NC(=O)c1nnc(Cc2ccc(Cl)cc2)o1 (stereo unspecified)	?	10.3%	14.5%	-59.0*	?	29.1µM*
C/C(CCN1CCCc2nc(C)c(C)cc21)=N\OC[C@@H](C)[C@H](OCc1ccccc1)C(C)C	.	7.9%[10 µM]	6.4%[10 µM]	.	.	.
C(#Cc1ccccc1)C[N+]1(CC#Cc2ccccc2)CCCCC1	1.46µM*	30.4%	6.3%	-86.3*	?	1.84µM*
CN(Cc1cccc(F)c1)C(=O)c1cccc(S(=O)(=O)N2CCN(Cc3ccccc3)CC2)c1	?	96.3%	?	-25.6	-8.1%	?
O=[N+]([O-])c1cccc(COc2ccccc2CO)c1	?	.	.	4.8	.	-19.7%
Fc1ccc2[nH]c3c(c2c1)CN(C(=S)NCc1ccccc1)CC3	?	4.2%	6.1%	-89.4*	?	-17.8%
COc1ccc(C(=O)N2CCN(c3cccc(Cl)c3)CC2)cc1S(=O)(=O)NC1CC1	14.6µM*	.	.	22.1	26.5%	14.6µM*
CCOC(=O)N1CCN(c2cc(C)c(C(C)=O)cc2F)CC1	?	16.1%	-9.3%	-0.2	-13.7%	?

High-throughput results: PubChem, National Center for Advancing Translational Sciences (NCATS)
